For experiment [1], the target named is Retinoic acid receptor RXR-alpha (Homo sapiens) (UniProt P19793). Kind of experiment: ATG_RXRa_TRANS: Attagene TRANS-FACTORIAL HepG2 Assay for human Retinoid X Receptor alpha (RXRa) (AID 2283012; active = hit-call score of the fitted dose curve at least 0.9, where 1 is the maximum). An outline of the steps:
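HepG2 cells transiently transfected with multiplexed GAL4-UAS reporter units and chimeric NR-GAL4 fusions, dosed 24 h. Reporter mRNA measured by RT-PCR, FAM labelling, HpaI digestion and capillary electrophoresis; gain-of-signal fitted relative to DMSO baseline.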

Experiment [2] deals with human Thyroid Receptor alpha (THRa1), THRA (gene 7067) (UniProt P10827). In words: ATG_THRa1_TRANS: Attagene TRANS-FACTORIAL HepG2 Assay for human Thyroid Receptor alpha (THRa1) (AID 2283014; active = hit-call score of the fitted dose curve at least 0.9, where 1 is the maximum). An outline of the steps: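 First, HepG2 cells receive multiple GAL4-UAS reporter units and the chimeric receptor. They are then dosed for 24 h, after which RNA is reverse-transcribed, amplified, labelled, HpaI-cut and sized by capillary electrophoresis; gain relative to DMSO is scored.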

Read-out in experiment [3]: E-selectin (Homo sapiens) (UniProt P16581)
In words: BSK_3C_Eselectin: BioMAP Diversity Plus: 3C Assay for Eselectin Biomarker Activity (AID 2283015).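 Also: cell surface E-selectin protein quantified by ELISA 24 h after dosing.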 As to conditions: primary human endothelial cells (HUVEC); actives raise or lower the signal. An outline of the steps:
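Human vascular endothelium from umbilical vein is exposed to test chemicals for 24 h. E-selectin levels are read by ELISA and compared with DMSO controls.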

Read-out in experiment [4]: Interleukin-1 alpha (IL1a), IL1A (gene 3552)
Kind of experiment: BSK_BE3C_IL1a: BioMAP Diversity Plus: BE3C Assay for Interleukin-1 alpha (IL1a) Biomarker Activity (AID 2283016). The note with it: primary human bronchial epithelial cells; actives raise or lower the signal. An outline of the steps: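 Human primary bronchial epithelial cells (BE3C system) were dosed with compound and IL-1a measured by ELISA 24 h later. Activity was fitted bidirectionally against DMSO baseline; cytotoxicity was tracked in parallel cultures by SRB total-protein staining.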

Read-out in experiment [5]: Monocyte Chemoattractant Protein-1 (MCP1), CCL2 (gene 6347)
Kind of experiment: BSK_3C_MCP1: BioMAP Diversity Plus: 3C Assay for Monocyte Chemoattractant Protein-1 (MCP1) Biomarker Activity (AID 2283017). As to conditions: primary human endothelial cells (HUVEC); actives raise or lower the signal. An outline of the steps:
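Endothelial cells from human umbilical vein are dosed with chemical, cultured 24 h, then assayed for MCP-1 by ELISA; both increases and decreases are modelled against DMSO controls.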

Read-out in experiment [6]: Monocyte Chemoattractant Protein-1 (MCP1), CCL2 (gene 6347)
Kind of experiment: BSK_4H_MCP1: BioMAP Diversity Plus: 4H Assay for Monocyte Chemoattractant Protein-1 (MCP1) Biomarker Activity (AID 2283018). The note with it: primary human endothelial cells (HUVEC); actives raise or lower the signal. An outline of the steps:
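Human umbilical vein endothelial cells (4H system) dosed with chemical; MCP-1 measured by ELISA 24 h after dosing. Bidirectional curve fitting against DMSO negative control as baseline; parallel SRB total-protein staining tracks overt cytotoxicity.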

Read-out in experiment [7]: Human Leukocyte Antigen - DR isotype (HLADR), HLA-DRA (gene 3122)
Kind of experiment: BSK_3C_HLADR: BioMAP Diversity Plus: 3C Assay for Human Leukocyte Antigen - DR isotype (HLADR) Biomarker Activity (AID 2283019).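 Also: ELISA of cell-surface HLA-DR on HUVEC 24 h after dosing.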 The note with it: primary human endothelial cells (HUVEC); actives raise or lower the signal. An outline of the steps:
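Endothelial cells from human umbilical vein are treated with test chemical; after 24 h, HLA-DR levels are measured by ELISA. Data are fitted in both directions using DMSO as the baseline.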

Read-out in experiment [8]: Interleukin-8 (IL8), CXCL8 (gene 3576)
In words: BSK_3C_IL8: BioMAP Diversity Plus: 3C Assay for Interleukin-8 (IL8) Biomarker Activity (AID 2283020). The note with it: primary human endothelial cells (HUVEC); actives raise or lower the signal. A digest of the protocol:
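Primary human umbilical vein endothelial cells (3C system) were exposed to test chemical for 24 h, then IL-8 was quantified by ELISA. Responses were fitted bidirectionally against DMSO vehicle as baseline.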

Read-out in experiment [9]: Monokine induced gamma interferon (MIG), CXCL9 (gene 4283)
Kind of experiment: BSK_3C_MIG: BioMAP Diversity Plus: 3C Assay for Monokine induced gamma interferon (MIG) Biomarker Activity (AID 2283021). The note with it: primary human endothelial cells (HUVEC); actives raise or lower the signal. An outline of the steps:
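Primary human umbilical vein endothelial cells in the 3C system were exposed to chemical for 24 h, after which MIG was quantified by ELISA. Activity was fitted bidirectionally against DMSO as negative control and baseline.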

Experiment [10] addresses human Vitamin D Receptor (VDR), VDR (gene 7421) (UniProt P11473). In words: ATG_VDR_TRANS: Attagene TRANS-FACTORIAL HepG2 Assay for human Vitamin D Receptor (VDR) (AID 2283022; active = hit-call score of the fitted dose curve at least 0.9, where 1 is the maximum). An outline of the steps: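 Fluorescence of labelled reporter cDNA fragments, resolved by capillary electrophoresis, gives mRNA induction after 24 h treatment of HepG2 cells carrying transfected Gal4-fusion reporter units. Activity is fitted in the positive direction with DMSO as baseline.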

Experiment [11] is described as follows: BSK_3C_SRB: Viability Assessment in the BioMAP Diversity Plus: 3C Assay (AID 2283023).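 Also: cells read 24 h after compound dosing; fitted both ways against DMSO so a hit may be signal rise or drop.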 The note with it: primary human endothelial cells (HUVEC). A digest of the protocol:
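Cells were dosed with chemical, cultured 24 h, fixed with 10% TCA, stained with 0.1% SRB and read at 560 nm. Human umbilical vein endothelium was used; DMSO served as negative control and baseline.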

Read-out in experiment [12]: Matrix Metallopeptidase 1 (MMP1), MMP1 (gene 4312)
In words: BSK_BE3C_MMP1: BioMAP Diversity Plus: BE3C Assay for Matrix Metallopeptidase 1 (MMP1) Biomarker Activity (AID 2283024). As to conditions: primary human bronchial epithelial cells; actives raise or lower the signal. A digest of the protocol:
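Primary human bronchial epithelial cells were dosed with test chemicals, and MMP1 levels were measured by ELISA 24 h later. Data were fitted bidirectionally against DMSO as the negative control and activity baseline.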

A short description of experiment [13]: BSK_3C_Vis: BioMAP Diversity Plus: 3C Assay for Morphology Visualization (AID 2283025).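 Also: fitted both ways so gain or loss versus DMSO counts.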 As to conditions: primary human endothelial cells (HUVEC). An outline of the steps:
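Human umbilical vein endothelial cells in the 3C system were imaged by light microscopy 24 h after chemical dosing to record cell morphology. Activity was fitted bidirectionally against DMSO as negative control and baseline; the endpoint serves as a background control.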

Read-out in experiment [14]: Pselectin, SELP (gene 6403)
Kind of experiment: BSK_4H_Pselectin: BioMAP Diversity Plus: 4H Assay for Pselectin Biomarker Activity (AID 2283026). As to conditions: primary human endothelial cells (HUVEC); actives raise or lower the signal. An outline of the steps:
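Primary human umbilical vein endothelial cells were exposed to test chemical for 24 h, then cell-surface P-selectin was quantified by ELISA. Activity was fitted bidirectionally against DMSO as negative control and baseline.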

Experiment [15] is described as follows: BSK_4H_SRB: Viability Assessment in the BioMAP Diversity Plus: 4H Assay (AID 2283027).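 Also: cells exposed to compound for 24 h before staining.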 As to conditions: primary human endothelial cells (HUVEC). A digest of the protocol:
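Human umbilical vein endothelial cells were dosed with chemical and, after 24 h, fixed with 10% TCA, stained with 0.1% sulforhodamine B, and read at 560 nm to give total protein as a cytotoxicity measure. Bidirectional fitting relative to DMSO control.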

The nature of experiment [16]: BSK_BE3C_SRB: Viability Assessment in the BioMAP Diversity Plus: BE3C Assay (AID 2283028). The note with it: primary human bronchial epithelial cells. A digest of the protocol:
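Overt cytotoxicity was assessed as total protein in confluent human primary bronchial epithelial cultures 24 h after chemical addition, using 0.1% sulforhodamine B staining read at 560 nm.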

Read-out in experiment [17]: Thrombomodulin, THBD (gene 7056)
Kind of experiment: BSK_3C_Thrombomodulin: BioMAP Diversity Plus: 3C Assay for Thrombomodulin Biomarker Activity (AID 2283029). As to conditions: primary human endothelial cells (HUVEC); actives raise or lower the signal. A digest of the protocol: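 Primary human umbilical vein endothelial cells (3C system) were exposed to chemical for 24 h, then thrombomodulin levels were measured by ELISA. Activity was fitted bidirectionally against the DMSO negative control as baseline.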

Read-out in experiment [18]: Urokinase-type plasminogen activator receptor (uPAR), PLAUR (gene 5329)
In words: BSK_4H_uPAR: BioMAP Diversity Plus: 4H Assay for Urokinase-type plasminogen activator receptor (uPAR) Biomarker Activity (AID 2283030). As to conditions: primary human endothelial cells (HUVEC); actives raise or lower the signal. A digest of the protocol: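 Chemicals are dosed onto human vascular endothelial primary cells (umbilical vein). After 24 h, uPAR is read by ELISA. Gain or loss of signal is fitted relative to DMSO.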

Read-out in experiment [19]: Vascular endothelial growth factor receptor 2 (Homo sapiens) (UniProt P35968)
Kind of experiment: BSK_4H_VEGFRII: BioMAP Diversity Plus: 4H Assay for Vascular endothelial growth factor receptor 2 (VEGFR2) Biomarker Activity (AID 2283031). The note with it: primary human endothelial cells (HUVEC); actives raise or lower the signal. A digest of the protocol:
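VEGFRII levels on human vascular endothelial primary cells were determined by ELISA at 24 hours post-dosing, with gain- or loss-of-signal fitted against DMSO controls.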

The target of experiment [20] is human Retinoid X Receptor beta (RXRb), RXRB (gene 6257) (UniProt P28702). In words: ATG_RXRb_TRANS: Attagene TRANS-FACTORIAL HepG2 Assay for human Retinoid X Receptor beta (RXRb) (AID 2283013; active = hit-call score of the fitted dose curve at least 0.9, where 1 is the maximum). A digest of the protocol: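 HepG2 cells transiently transfected with multiplexed reporter units driven by GAL4-UAS and exogenous chimeric NR-Gal4 proteins; treated 24 h. Reporter mRNA measured by RT-PCR, 6-FAM labelling and capillary electrophoresis; gain-of-signal fitted versus DMSO baseline.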

Records with an inconclusive call do not appear. Activity calls are given as the source filed them. The calls were made as follows, unless noted: active = hit-call score of the fitted dose curve at least 0.9, where 1 is the maximum; inactive = score below 0.9.

Chain of Retinoic acid receptor RXR-alpha (Homo sapiens) (P19793 whole entry, looked up, the tested form may be a part): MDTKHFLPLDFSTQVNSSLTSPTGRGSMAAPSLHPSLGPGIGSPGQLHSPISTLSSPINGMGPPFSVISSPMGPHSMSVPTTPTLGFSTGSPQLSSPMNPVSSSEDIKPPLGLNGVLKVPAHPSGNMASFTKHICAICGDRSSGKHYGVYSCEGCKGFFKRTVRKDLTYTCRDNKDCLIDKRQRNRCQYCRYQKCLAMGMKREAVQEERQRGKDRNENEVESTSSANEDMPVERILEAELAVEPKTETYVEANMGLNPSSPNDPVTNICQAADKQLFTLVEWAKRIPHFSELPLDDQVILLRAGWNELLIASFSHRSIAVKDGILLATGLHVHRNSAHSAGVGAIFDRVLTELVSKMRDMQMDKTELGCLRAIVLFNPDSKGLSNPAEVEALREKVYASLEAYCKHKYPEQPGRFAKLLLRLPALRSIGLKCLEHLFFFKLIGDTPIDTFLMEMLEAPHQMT
Chain of E-selectin (Homo sapiens) (P16581 whole entry, looked up): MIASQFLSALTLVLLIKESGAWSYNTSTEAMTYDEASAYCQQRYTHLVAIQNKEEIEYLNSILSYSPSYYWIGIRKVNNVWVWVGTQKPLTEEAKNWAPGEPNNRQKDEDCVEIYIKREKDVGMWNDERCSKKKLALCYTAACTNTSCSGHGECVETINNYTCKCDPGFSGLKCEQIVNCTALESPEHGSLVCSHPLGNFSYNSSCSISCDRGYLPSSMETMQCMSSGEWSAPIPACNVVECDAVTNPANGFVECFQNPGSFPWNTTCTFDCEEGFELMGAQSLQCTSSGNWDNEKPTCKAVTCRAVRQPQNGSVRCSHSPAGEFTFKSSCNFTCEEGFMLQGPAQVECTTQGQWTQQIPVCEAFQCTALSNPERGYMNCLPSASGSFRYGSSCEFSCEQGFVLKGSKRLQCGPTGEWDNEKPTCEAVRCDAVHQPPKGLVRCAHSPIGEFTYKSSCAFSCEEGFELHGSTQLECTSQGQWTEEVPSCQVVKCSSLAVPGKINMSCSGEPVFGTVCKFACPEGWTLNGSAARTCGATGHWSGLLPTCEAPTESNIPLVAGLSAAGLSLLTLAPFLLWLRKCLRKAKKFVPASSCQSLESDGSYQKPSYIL
Chain of human Vitamin D Receptor (VDR), VDR (gene 7421) (P11473 whole entry, looked up, the tested form may be a part): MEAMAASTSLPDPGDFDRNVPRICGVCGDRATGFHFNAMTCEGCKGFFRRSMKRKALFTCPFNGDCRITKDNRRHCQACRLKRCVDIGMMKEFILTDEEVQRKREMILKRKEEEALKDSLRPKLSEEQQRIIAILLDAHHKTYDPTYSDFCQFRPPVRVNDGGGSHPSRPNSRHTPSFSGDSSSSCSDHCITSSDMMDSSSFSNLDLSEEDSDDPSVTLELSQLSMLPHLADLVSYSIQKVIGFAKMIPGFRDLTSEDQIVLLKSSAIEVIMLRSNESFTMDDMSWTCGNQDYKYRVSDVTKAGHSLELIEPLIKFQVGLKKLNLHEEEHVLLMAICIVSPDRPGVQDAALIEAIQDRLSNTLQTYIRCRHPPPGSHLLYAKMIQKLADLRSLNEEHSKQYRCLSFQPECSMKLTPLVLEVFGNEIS
Chain of human Retinoid X Receptor beta (RXRb), RXRB (gene 6257) (P28702 whole entry, looked up, the tested form may be a part): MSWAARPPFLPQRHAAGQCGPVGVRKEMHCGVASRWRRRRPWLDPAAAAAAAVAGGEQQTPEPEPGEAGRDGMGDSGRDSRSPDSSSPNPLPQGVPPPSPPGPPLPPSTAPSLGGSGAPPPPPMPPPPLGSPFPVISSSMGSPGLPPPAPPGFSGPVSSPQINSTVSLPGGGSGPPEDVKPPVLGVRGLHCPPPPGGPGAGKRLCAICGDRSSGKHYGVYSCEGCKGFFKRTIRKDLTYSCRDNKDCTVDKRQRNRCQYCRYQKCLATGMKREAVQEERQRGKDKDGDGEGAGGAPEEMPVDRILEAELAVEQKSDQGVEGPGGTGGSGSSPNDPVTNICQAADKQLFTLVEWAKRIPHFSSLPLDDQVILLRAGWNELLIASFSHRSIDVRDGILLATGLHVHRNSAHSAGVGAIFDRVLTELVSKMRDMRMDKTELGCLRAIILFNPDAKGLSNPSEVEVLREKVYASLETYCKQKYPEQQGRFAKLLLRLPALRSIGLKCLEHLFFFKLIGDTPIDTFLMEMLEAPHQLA
Chain of human Thyroid Receptor alpha (THRa1), THRA (gene 7067) (P10827 whole entry, looked up, the tested form may be a part): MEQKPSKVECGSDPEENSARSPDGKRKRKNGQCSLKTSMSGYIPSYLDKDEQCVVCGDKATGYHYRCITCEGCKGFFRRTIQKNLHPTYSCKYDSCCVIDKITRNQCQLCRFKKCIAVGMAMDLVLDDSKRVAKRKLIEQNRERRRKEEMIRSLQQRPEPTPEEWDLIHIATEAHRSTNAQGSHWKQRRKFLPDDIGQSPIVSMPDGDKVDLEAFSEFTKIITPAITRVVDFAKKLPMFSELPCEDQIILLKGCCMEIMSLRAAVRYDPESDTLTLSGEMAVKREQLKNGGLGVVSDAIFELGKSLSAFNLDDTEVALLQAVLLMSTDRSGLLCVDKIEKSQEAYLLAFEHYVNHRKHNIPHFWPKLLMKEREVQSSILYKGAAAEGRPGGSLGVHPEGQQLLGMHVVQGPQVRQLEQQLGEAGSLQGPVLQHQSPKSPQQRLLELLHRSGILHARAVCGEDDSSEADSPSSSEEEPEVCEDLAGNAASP

Usually AC50 stands for the concentration giving half of the maximal activity seen. Regarding `O=C(NS(=O)(=O)/C=C/c1cccs1)c1ccc(F)cc1Br`, the outcome in experiment [1], in experiment [2], in experiment [3], in [4], in experiment [5] and in [6] was inactive. In addition, the outcome in [7], in [8], in experiment [9], in experiment [10], in experiment [11] and in experiment [13] was inactive. Further, the result in experiment [14], in experiment [15], in experiment [16], in experiment [17], in experiment [18] and in [19] was inactive. In addition, the AC50 in [12] is 1.31 µM (active).

As to `CCC(C)N(C)C(=O)c1cc2ccccc2c(-c2ccccc2Cl)n1` (stereo not drawn), the molecule was classed as inactive in experiment [1], in experiment [3], in [4], in [5], in experiment [6] and in experiment [7]. For the same molecule, the outcome in [8], in experiment [9], in experiment [10], in [11], in experiment [12] and in [13] was inactive. For the same molecule, the outcome in experiment [14], in experiment [15], in experiment [16], in experiment [17], in experiment [18] and in experiment [19] was inactive.

In the case of `CC(C)OC(=O)C(C)(C)Oc1ccc(C(=O)c2ccc(Cl)cc2)cc1`, the call in experiment [1], in experiment [3], in experiment [4], in experiment [9], in [10] and in experiment [15] was inactive. The outcome in [16] and in [18] was inactive. The concentration at half-maximal activity (AC50) in experiment [20] is 26.9 µM (active); in [5], 30.2 µM (active); in experiment [6], 25.3 µM (active); in experiment [8], 14.1 µM (active); in experiment [11], 14.8 µM (active); in [12], 13.3 µM (active). The AC50 is 39 µM (active) in experiment [13] and 32.8 µM (active) in experiment [14].

In the case of `NCCOCCOCCN`, the molecule was called inactive in [1], in experiment [20], in experiment [3], in experiment [4], in experiment [5] and in experiment [6]. In addition, the result in experiment [8], in [9], in experiment [10], in [11], in [12] and in experiment [13] was inactive. The outcome in experiment [14], in experiment [15], in [16], in experiment [17], in [18] and in [19] was inactive.

`CC(=O)CC(c1ccccc1)c1c(O)c2ccccc2oc1=O` (stereo not drawn): the result in experiment [1], in experiment [3], in [4], in experiment [5], in experiment [6] and in [7] was inactive. In addition, the result in experiment [8], in [9], in [10], in experiment [11], in experiment [12] and in experiment [13] was inactive. For the same molecule, the outcome in experiment [14], in experiment [15], in [16], in experiment [17], in experiment [18] and in experiment [19] was inactive.

For `CCOCCOCCO`, the molecule was called inactive in experiment [1], in experiment [3], in experiment [4], in experiment [5], in [6] and in [8]. The result in [9], in experiment [11], in experiment [12], in [13], in experiment [14] and in experiment [15] was inactive. The outcome in experiment [16], in experiment [17], in [18] and in experiment [19] was inactive.

`S=c1[nH]c2ccccc2s1`: the call in experiment [1], in experiment [3], in experiment [4], in experiment [5], in experiment [6] and in experiment [7] was inactive. Further, the result in experiment [8], in experiment [9], in experiment [10], in experiment [11], in [12] and in experiment [13] was inactive. In addition, the outcome in experiment [14], in experiment [15], in experiment [16], in experiment [17], in [18] and in [19] was inactive.

Values taken from PubChem BioAssay (EPA / NIEHS).
